This is part of a sample that, as a whole, favours compounds with a hit. Of some 83,000 tested, about 20% had one in any assay.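 Testing used 96-well plates and a 48-hour single-concentration exposure. Example: -40 means 40% of the starting cells died.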 Activity calls are given as the source filed them.
Tested on: SNB-19 CNS
Test: NCI-60 one-dose screen, 48 h (100 = growth as untreated, 0 = no growth, -100 = all killed)
Settings: 10 µM unless noted
Procedure: Growth inhibition of the SNB-19 human tumor cell line is measured as a screen for anti-cancer activity. Cells are grown in 96 well plates and exposed to the test compound for 48 hours. Compounds are tested at a single concentration, which is 10^-5 M for most compounds. The reported endpoint is percent growth (GI% or GIPRCNT), where numbers from 0 - 100% represent growth inhibition, and numbers from -100% - 0 represent cell death. For example, a value of 40 represents 60% growth inhibition. A value of 0 means no net growth occurred over the course of the experiment. A value of -40 indicates 40% of cells at the beginning of the experiment died by the end of the experiment. A value of -100 means all cells are dead at the end of the experiment.
NCI-60 Human Tumor Cell Lines Screen was performed using the standard one-dose NCI protocol, which is described in more detail at https://dtp.cancer.gov/discovery_development/nci-60/default.htm.
Compounds with GIPRCNT values below 10 were considered active. Activity score was based on GIPRCNT using the following formula: […]
Score is 0 for GIPRCNT values of 100 or above, 50 for GIPRCNT values of 0, and 100 for GIPRCNT values of -100.

Structure (SMILES)	growth
Cc1cc2c(cc1C)N(C(=O)CCl)CCN2C(=O)CCl	39.6% (inactive)
CC(C)Cn1cnc2c3ccccc3nc(NCn3nc(-c4cc(Cl)cc(Cl)c4Cl)oc3=S)c21	111% (inactive)
CCn1c(C)nc([N+](=O)[O-])c1Sc1nc(N)nc2nc[nH]c12	95.1% (inactive)
Nc1nc(=S)ss1	103% (inactive)
CC1(C)N=C(N)N=C(N)N1c1cccc(CCCCc2ccccc2)c1	17.2% (inactive)
CCOC(=O)C1CSC(C)(C(=O)OCC)N1 (stereo not given)	107% (inactive)
CCCCCCCCCCCCCCCCNc1ccccc1	108% (inactive)
Nn1c(CN2CCN(c3cc4c(cc3F)c(=O)c(C(=O)O)cn4C3CC3)CC2)n[nH]c1=S	99.6% (inactive)
CCCCCC/C=N/Nc1ccc([N+](=O)[O-])cn1	108% (inactive)
COC1OCC(OS(=O)(=O)c2ccc(C)cc2)C(OC(=O)c2ccccc2)C1OC(=O)c1ccccc1 (stereo not given)	61.2% (inactive)
COc1cc(/C=C2/Oc3cc4occc4c(OC)c3C2=O)ccc1OCC(=O)Nc1ccncc1	106% (inactive)
C=CCOc1ccc(/C(Cl)=N/N=C(\Cl)c2cc(OC)c(OC)c(OC)c2)cc1	80.7% (inactive)
COc1ccc(C2=NN(C(=O)COc3ccc(Cl)cc3)C(O)(c3cc(F)c(Cl)cc3Cl)C2)cc1OC (stereo not given)	62.7% (inactive)
CN(C)c1ccc2cc(-c3nc4ccccc4s3)c(N)nc2c1	60.7% (inactive)
COc1ccc(-c2nnc(SCC(=O)Nc3ccc(C(=O)/C=C/c4ccccc4)cc3)o2)cc1OC	92.2% (inactive)
O=S(=O)(Nc1cccc2cc(OS(=O)(=O)c3ccccc3)ccc12)c1ccccc1	78.2% (inactive)
COCCNC(C(=O)c1ccccc1)c1ccccc1 (stereo not given)	97% (inactive)
COC(=O)c1oc2c(C(C)=O)c(OCCCN(C)C)ccc2c1C	103% (inactive)
C[C@H]1C=C(C[C@@H](O)CCCCCCCCCC[C@@H](O)[C@H]2CCC(=O)O2)C(=O)O1	96.7% (inactive)
COc1ccc(-c2[nH]c3ccccc3c2/C=C(\C#N)S(=O)(=O)c2ccccc2)cc1	30.3% (inactive)

Structure (SMILES)	growth
CCn1cc(/C=C2\Oc3cc(OCC#N)ccc3C2=O)c2cc(OC)ccc21	29.8% (inactive)
CC(C)(C)C(=O)/C=c1/[nH]c(=O)/c(=C/c2ccccc2O)s1	66.5% (inactive)
COc1cc([C@@H]2c3cc4c(cc3C(OC3O[C@@H]5COC(C)O[C@H]5[C@H](O)[C@H]3O)C3COC(=O)[C@@H]32)OCO4)cc(OC)c1O (stereo not given in full)	27.4% (inactive)
COc1ccc2c(c1)C(=O)/C(=C/c1cccc(OCC(=O)c3ccccc3)c1)O2	99.1% (inactive)
CCCC(=O)Oc1ccc(/C(=C(\C)c2ccc(OC)cc2)c2ccc(OCCN3CCCCC3)cc2)cc1	91% (inactive)
O=C(NCCNc1nccc(-c2c(-c3cccc(O)c3)nc3sccn23)n1)c1ccccc1O	90.2% (inactive)
CN(C)c1ccc(/C=N/N=C(N)N)cc1	74.2% (inactive)
C=C1C(=O)O[C@H]2[C@H]1CC/C(CNC(=O)/C1=C/CC[C@@]3(C)O[C@H]3[C@H]3OC(=O)C(=C)[C@@H]3CC1)=C\CC[C@@]1(C)O[C@@H]21	97.6% (inactive)
COc1ccc(C(=O)NC(=O)Nc2ccc3c(c2)NC(=O)/C3=C\c2[nH]c(C)c(C(=O)O)c2C)c(F)c1	79.3% (inactive)
C[C@H]1C=C(C[C@@H](O)CC#CC#CCCCCC[C@@H](O)[C@H]2CCC(=O)O2)C(=O)O1	102% (inactive)
O=C1C(Cl)=C(Nc2ccccc2)C(=O)C(Cl)=C1Nc1ccccc1	129% (inactive)
OC(COc1ccccc1Cl)CN1CCN(c2ccc(Cl)cc2)CC1 (stereo not given)	111% (inactive)
COc1cc(/C=C\c2cc(/C=C\c3ccc(O)c(OC)c3)n(C(=O)CNc3ccccc3OC)n2)ccc1O	70.9% (inactive)
CN[C@@H](CCCNC(N)=NC/C=C(/C)CCC=C(C)C)C(=O)N(C)[C@@H](CCCNC(N)=NCC=C(C)C)C(=O)N[C@H](C)[C@H](OS(=O)(=O)O)c1ccc(OS(=O)(=O)O)c(COS(=O)(=O)O)c1	101% (inactive)
c1coc(CSc2ncnc3nc[nH]c23)c1	86.2% (inactive)
CC(C)(C)OC(=O)N1CCN(CCn2cc(C(F)(F)F)c3c(Cl)ncnc32)CC1	37.3% (inactive)
COc1cc(/C=C/C(=O)c2ccc(Oc3ncnc4ccccc34)cc2)cc(OC)c1OC	68.6% (inactive)
O=S(=O)(CCN1CCOCC1)Nc1cc(-c2ccc3ncnc(Nc4ccc(F)c(Cl)c4)c3c2)cnc1Cl	5.93% (active)
CCC1S/C(=N\N=C(/C)c2ccco2)N(c2ccccc2)C1=O (stereo not given)	104% (inactive)
c1ccc(CNCCN(CCNCc2ccccn2)Cc2ccc3ccccc3c2)nc1	18.3% (inactive)
